{"source": "PubChem BioAssay", "key": {"[1]": {"experiment": "inhibitors of TNFa-induced NFkB p65 translocation, primary screen, imaging, HUVEC, MLSMR starter and 10KST1 sets (AID 438);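 also: compound added about 3h40 before a 20 min TNFalpha stimulation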;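 as to inhibition: signal is the nuclear over cytoplasmic p65 intensity ratio per well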", "details": "HUVEC TNFa-induced p65 nuclear translocation; cell count: measured here: nuclei count (cytotoxicity indicator), at 2.08 µM; inhibition: at 2 µM, stronger effect = higher value, 0% TNFa-plus-vehicle, 100% no-TNFa wells"}, "[2]": {"experiment": "inhibitors of mutant huntingtin aggregation, primary screen, imaging, exon1htt(103Q)mCFP cells, high-content imaging (AID 483;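 active = visual image review flags a hit and inhibition of aggregation exceeds 20%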;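 also: compound exposure lasted 3 days before fixation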;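 as to nuclei count: percent of the per-plate median nuclei count of sample wells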)", "details": "exon1htt(103Q)mCFP cell line, aggregate imaging, at 2 µM; inhibition of aggregation: stronger effect = higher value; nuclei count: measured here: cell count, toxicity"}, "[3]": {"experiment": "inhibitors of E-selectin induction by TNFa, primary screen, imaging, HUVEC, immunofluorescence, MLSMR starter and 10KST1 sets (AID 487;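 active = visually confirmed hit in the image check and inhibition above 20%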;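 as to inhibition: signal is fraction of cell area covered by stained E-selectin grains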;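 as to nuclei count: 100% = median nuclei count of all wells on the same plate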)", "details": "HUVEC TNFalpha-induced E-selectin immunofluorescence imaging, at 2 µM; inhibition: stronger effect = higher value; nuclei count: measured here: cell number, toxicity"}, "[4]": {"target": "Voltage-gated potassium channel subunit beta-2 (Rattus norvegicus) (UniProt P62483)", "sequence (P62483 whole entry, looked up)": "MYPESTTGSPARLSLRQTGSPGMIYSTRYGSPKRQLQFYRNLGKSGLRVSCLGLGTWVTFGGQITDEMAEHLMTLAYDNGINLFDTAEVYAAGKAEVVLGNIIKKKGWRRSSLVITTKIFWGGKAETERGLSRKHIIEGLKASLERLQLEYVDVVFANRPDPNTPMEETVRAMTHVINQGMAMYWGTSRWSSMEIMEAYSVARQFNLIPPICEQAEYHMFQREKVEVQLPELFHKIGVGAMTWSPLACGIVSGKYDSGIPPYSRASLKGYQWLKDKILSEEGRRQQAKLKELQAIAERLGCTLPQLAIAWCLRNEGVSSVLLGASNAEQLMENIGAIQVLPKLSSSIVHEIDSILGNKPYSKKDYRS", "experiment": "KvBeta enzyme negative modulators, primary screen, biochemical, NADPH fluorescence (AID 622;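 active = fluorescence slope higher than the sample average by over 3 SD, cut at about -0.22 in these data, passing the limit was not always enough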;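 also: slope of raw intensity against log time taken from 70 to 1610 s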)", "details": "recombinant KvBeta, 4-cyanobenzaldehyde reduction, at 10 µM, stronger effect = higher value"}, "[5]": {"target": "Voltage-gated potassium channel subunit beta-2 (Rattus norvegicus) (UniProt P62483)", "experiment": "KvBeta positive modulators, primary screen, biochemical, NADPH fluorescence (AID 623;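 active = NADPH fluorescence slope more negative than the mean of all samples by about 3 SD, 99.7% confidence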;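 also: fluorescence intensity change per second fitted from 20 to 320 s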)", "details": "Recombinant KvBeta, NADPH fluorescence decrease slope, 10 min; at 10 µM; stronger effect = lower value"}, "[6]": {"target": "Alpha-2C adrenergic receptor (Homo sapiens) (UniProt P18825)", "sequence (P18825 whole entry, looked up)": "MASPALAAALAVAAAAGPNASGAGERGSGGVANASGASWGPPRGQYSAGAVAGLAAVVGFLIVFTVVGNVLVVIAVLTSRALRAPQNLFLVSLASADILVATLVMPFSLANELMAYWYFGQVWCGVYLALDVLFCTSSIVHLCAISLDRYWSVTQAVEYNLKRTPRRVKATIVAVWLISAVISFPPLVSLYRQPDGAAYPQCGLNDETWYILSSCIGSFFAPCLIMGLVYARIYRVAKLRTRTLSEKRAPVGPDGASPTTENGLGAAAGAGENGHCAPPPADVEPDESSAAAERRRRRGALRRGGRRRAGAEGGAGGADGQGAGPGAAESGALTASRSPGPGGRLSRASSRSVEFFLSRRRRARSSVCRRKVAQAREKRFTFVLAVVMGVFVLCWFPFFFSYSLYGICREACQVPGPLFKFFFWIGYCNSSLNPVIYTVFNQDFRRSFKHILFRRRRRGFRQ", "experiment": "modulators of alpha2C/GIRK thallium flux, primary screen, cell-based, HEK293 alpha2C/GIRK1/2 (AID 624;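 active = fluorescence slope after compound addition differing from the mean of all screened samples at 99.7% confidence, in either direction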;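 also: slope of fluorescence ratio to pre-addition baseline per second over 15 to 24 s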)", "details": "thallium flux BTC fluorescence, at 10 µM, actives lie on both sides"}, "[7]": {"experiment": "inhibitors of Sendai virus-induced IRF3 signaling, primary screen, TLR/RLR signaling modifier project, cell-based, Sendai virus stimulus, luciferase, 10K MLSCN set (AID 602276;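 active = inhibition at or above 50% at 10 µM; inactive = inhibition below 50%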;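 also: firefly luciferase from ISG56 promoter only with Renilla not read in this screen; 0% = Sendai virus plus DMSO and 100% = medium plus DMSO without virus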)", "details": "HEK293 RL24 IRF3 luciferase reporter, at 10 µM, stronger effect = higher value"}, "[8]": {"experiment": "inhibitors of poly I:C-induced TLR3 signaling, primary screen, cell-based, poly I:C stimulus, luciferase, 10K MLSCN set (AID 602277;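 active = inhibition of the reporter signal at or above 50%; inactive = inhibition below 50%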)", "details": "HEK293-TLR3 RL24 IRF3 luciferase reporter, at 10 µM, stronger effect = higher value"}}, "note": "The source made the active and inactive calls.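 The calls were made as follows, unless noted: active = inhibition above 20% together with a positive visual image hit; inconclusive = visual image hit but inhibition not above 20%; inactive = no visual image hit.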 Where a SMILES comes first, the peptide text is derived from it. The star is where a group is joined. Boc = CC(C)(C)OC(=O)*"}
{"smiles": "CCc1ccccc1NC(=O)c1ccoc1C", "values": [{"measurement": "cell count", "setting": "[1]", "value": 399}, {"measurement": "inhibition", "setting": "[1]", "value": "2.4% (inactive)"}, {"measurement": "inhibition of aggregation", "setting": "[2]", "value": "0.7% (inactive)"}, {"measurement": "nuclei count", "setting": "[2]", "value": 97.9, "unit": "%"}, {"measurement": "inhibition", "setting": "[3]", "value": "-12.3% (inactive)"}, {"measurement": "nuclei count", "setting": "[3]", "value": 99.5, "unit": "%"}, {"measurement": "fluorescence slope", "setting": "[4]", "value": "-0.493 (inactive)"}, {"measurement": "NADPH fluorescence slope", "setting": "[5]", "value": "-5.8e-05 (inactive)"}, {"measurement": "slope", "setting": "[6]", "value": "0.00456 (inactive)"}, {"measurement": "inhibition", "setting": "[7]", "value": "13.9% (inactive)"}, {"measurement": "inhibition", "setting": "[8]", "value": "17.6% (inactive)"}]}
{"smiles": "c1coc(CN(Cc2cccs2)Cc2nnnn2C2CCCCC2)c1", "values": [{"measurement": "cell count", "setting": "[1]", "value": 394}, {"measurement": "inhibition", "setting": "[1]", "value": "-10.4% (inactive)"}, {"measurement": "inhibition of aggregation", "setting": "[2]", "value": "26.1% (inactive)"}, {"measurement": "nuclei count", "setting": "[2]", "value": 119, "unit": "%"}, {"measurement": "inhibition", "setting": "[3]", "value": "-12.8% (inactive)"}, {"measurement": "nuclei count", "setting": "[3]", "value": 97.7, "unit": "%"}, {"measurement": "fluorescence slope", "setting": "[4]", "value": "-0.571 (inactive)"}, {"measurement": "NADPH fluorescence slope", "setting": "[5]", "value": "1.3e-05 (inactive)"}, {"measurement": "slope", "setting": "[6]", "value": "0.00524 (inactive)"}, {"measurement": "inhibition", "setting": "[7]", "value": "19.6% (inactive)"}, {"measurement": "inhibition", "setting": "[8]", "value": "24.5% (inactive)"}]}
{"smiles": "CC(C)(C)OC(=O)N1CCCC1C(=O)NC(Cc1ccccc1)C(=O)O", "note": "(stereo not drawn) (Boc-Pro-Phe-OH; configuration not given here)", "values": [{"measurement": "cell count", "setting": "[1]", "value": 431}, {"measurement": "inhibition", "setting": "[1]", "value": "1% (inactive)"}, {"measurement": "inhibition of aggregation", "setting": "[2]", "value": "4.3% (inactive)"}, {"measurement": "nuclei count", "setting": "[2]", "value": 99.5, "unit": "%"}, {"measurement": "inhibition", "setting": "[3]", "value": "21.6% (inactive)"}, {"measurement": "nuclei count", "setting": "[3]", "value": 101, "unit": "%"}, {"measurement": "fluorescence slope", "setting": "[4]", "value": "-0.607 (inactive)"}, {"measurement": "NADPH fluorescence slope", "setting": "[5]", "value": "1.1e-05 (inactive)"}, {"measurement": "slope", "setting": "[6]", "value": "0.00669 (inactive)"}, {"measurement": "inhibition", "setting": "[7]", "value": "12.2% (inactive)"}, {"measurement": "inhibition", "setting": "[8]", "value": "17.2% (inactive)"}]}
{"smiles": "O=C(CCC(=O)c1cccs1)NCc1ccccc1", "values": [{"measurement": "cell count", "setting": "[1]", "value": 462}, {"measurement": "inhibition", "setting": "[1]", "value": "-0.2% (inactive)"}, {"measurement": "inhibition of aggregation", "setting": "[2]", "value": "-5.4% (inactive)"}, {"measurement": "nuclei count", "setting": "[2]", "value": 111, "unit": "%"}, {"measurement": "inhibition", "setting": "[3]", "value": "-24.2% (inactive)"}, {"measurement": "nuclei count", "setting": "[3]", "value": 132, "unit": "%"}, {"measurement": "fluorescence slope", "setting": "[4]", "value": "-0.622 (inactive)"}, {"measurement": "NADPH fluorescence slope", "setting": "[5]", "value": "-5.1e-06 (inactive)"}, {"measurement": "slope", "setting": "[6]", "value": "0.0103 (inactive)"}, {"measurement": "inhibition", "setting": "[7]", "value": "-1.41% (inactive)"}, {"measurement": "inhibition", "setting": "[8]", "value": "1.97% (inactive)"}]}
{"smiles": "Cc1cc(C(=O)NCc2cccnc2)n(-c2ccccc2)n1", "values": [{"measurement": "cell count", "setting": "[1]", "value": 613}, {"measurement": "inhibition", "setting": "[1]", "value": "-0.9% (inactive)"}, {"measurement": "inhibition of aggregation", "setting": "[2]", "value": "-20.8% (inactive)"}, {"measurement": "nuclei count", "setting": "[2]", "value": 103, "unit": "%"}, {"measurement": "inhibition", "setting": "[3]", "value": "-82.8% (inactive)"}, {"measurement": "nuclei count", "setting": "[3]", "value": 127, "unit": "%"}, {"measurement": "fluorescence slope", "setting": "[4]", "value": "-0.546 (inactive)"}, {"measurement": "NADPH fluorescence slope", "setting": "[5]", "value": "-1.4e-05 (inactive)"}, {"measurement": "slope", "setting": "[6]", "value": "0.00657 (inactive)"}, {"measurement": "inhibition", "setting": "[7]", "value": "-0.216% (inactive)"}, {"measurement": "inhibition", "setting": "[8]", "value": "8.35% (inactive)"}]}
{"smiles": "O=C(Cn1cnc2c(nnn2-c2ccc(F)cc2)c1=O)N1CCCc2ccccc21", "values": [{"measurement": "cell count", "setting": "[1]", "value": 654}, {"measurement": "inhibition", "setting": "[1]", "value": "0.4% (inactive)"}, {"measurement": "inhibition of aggregation", "setting": "[2]", "value": "-21.9% (inactive)"}, {"measurement": "nuclei count", "setting": "[2]", "value": 130, "unit": "%"}, {"measurement": "inhibition", "setting": "[3]", "value": "1.5% (inactive)"}, {"measurement": "nuclei count", "setting": "[3]", "value": 102, "unit": "%"}, {"measurement": "fluorescence slope", "setting": "[4]", "value": "-0.523 (inactive)"}, {"measurement": "NADPH fluorescence slope", "setting": "[5]", "value": "-1.6e-06 (inactive)"}, {"measurement": "slope", "setting": "[6]", "value": "0.00588 (inactive)"}, {"measurement": "inhibition", "setting": "[7]", "value": "14% (inactive)"}, {"measurement": "inhibition", "setting": "[8]", "value": "12.1% (inactive)"}]}
{"smiles": "COc1ccc(C2C(C(=O)Nc3cccnc3)=C(C)Nc3nc(-c4cccs4)nn32)cc1OC", "note": "(configuration not stated)", "values": [{"measurement": "cell count", "setting": "[1]", "value": 543}, {"measurement": "inhibition", "setting": "[1]", "value": "5.1% (inactive)"}, {"measurement": "inhibition of aggregation", "setting": "[2]", "value": "2.5% (inactive)"}, {"measurement": "nuclei count", "setting": "[2]", "value": 84.7, "unit": "%"}, {"measurement": "inhibition", "setting": "[3]", "value": "3.4% (inactive)"}, {"measurement": "nuclei count", "setting": "[3]", "value": 104, "unit": "%"}, {"measurement": "fluorescence slope", "setting": "[4]", "value": "-0.593 (inactive)"}, {"measurement": "NADPH fluorescence slope", "setting": "[5]", "value": "-4.3e-05 (inactive)"}, {"measurement": "slope", "setting": "[6]", "value": "0.0064 (inactive)"}, {"measurement": "inhibition", "setting": "[7]", "value": "7.94% (inactive)"}, {"measurement": "inhibition", "setting": "[8]", "value": "31.3% (inactive)"}]}
